# Peg3 imprint – genomic imprint erasure induction. mouse ES Peg3-LacZ reporter, beta-gal luminescence, 40 h. Potency, µM (highest dose often 60.7 µM), usual class: activators. actives 0.02% (n = 110,000). AID 1948
#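 Readout: BetaGlo luminescence (5 min, room temp) for LacZ from the normally silent maternal Peg3 allele in female Peg3LacZ-Neo ES cells. Cells 300/well, 40 h, 37C, 5% CO2. Data normalized per plate to negative controls.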
# p53ts 32C kill – p53ts cell cytotoxicity, permissive temperature | H1299-p53A138V at 32C, ATP luminescence viability, 24 h | Potency, µM (series often up to 46.1 µM), actives largely listed as cytotoxic | AID 924 | actives 0.93% (n = 130,000); note: nearly all actives have a fitted effect of over 55% in size
#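 Viability by ATPlite luminescence after 24 h compound treatment (up to 46 uM) at the permissive 32C. Cells are H1299 carrying p53 A138V. Scale runs from DMSO basal to 100 uM tamoxifen as full kill; AC50 from Hill fits.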
# p53ts 39C tox – p53ts cell cytotoxicity, nonpermissive temperature; Potency, µM (highest dose often 46.1 µM), hits mostly cytotoxic; actives 1.5% (n = 130,000); AID 902; H1299-p53A138V viability at 39C, ATP luminescence, 24 h; note: nearly all actives have a fitted effect of over 55% in size
# IkB sig inh – IkB pathway inhibition in ABC-DLBCL cells; actives 0.04% (n = 110,000); ABC-DLBCL IkBa-CBG/CBR dual luciferase ratio, 4 h; response scale: scaled: untreated 0%, proteasome inhibitor 100%; Potency, µM (doses to about 57.1 µM); active = well fitted curve in the direction sought with a large enough effect in the signal ratio, not every such curve was filed as active; inconclusive = small, poorly fitted or top-dose-only effect, or a change in a side signal; the % refers to the signal ratio;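 note: the direction sought is a rising ratio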
#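 In this assay, an IκBα–CBG68 fusion accumulates when IKK-driven degradation is blocked; native CBR normalizes for cell number. OCI-Ly3 cells were treated 4 h with compound and doxycycline, then green and red light read after Chroma-Glo addition.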
# A number is an active result; - = inactive; ? = inconclusive; . = no result shown; [ ] = remark or other dose. This is a sample that favours compounds with a hit; in the whole collection about 1.6% have one here. Unless noted, calls come from the whole dose curve; as a rule, active = well fitted curve in the direction sought with a large enough effect; inconclusive = small, poorly fitted or top-dose-only effect, or another doubt; inactive = no such curve, though single readings can be large; an effect the other way counts as inactive or inconclusive.
SMILES,Peg3 imprint,p53ts 32C kill,p53ts 39C tox,IkB sig inh
CCCCCCCC/C=C\CCCCCCCC(=O)N[C@@H](CO)Cc1ccc(O)cc1,-,?,31.6µM,?
COC(=O)[C@H](C)NC(=O)C/C=C\[C@@H](C)[C@@H](CO)OC,.,-[9.22 µM],-[9.22 µM],.
c1c2c(cc3sc(N4CCOCC4)nc13)OCCO2,-,3.2µM,5µM,?
COc1ccc(NC(=O)CSc2nc(O)c(C/C=C/c3ccccc3)c(=O)[nH]2)cc1,-[10.9 µM],-,-,?
O[C@@H]1CC[C@H]2Cc3ccccc3N=C21,.,.,.,-[11.4 µM]
O=C(O)[C@H]1CCCC[C@@H]1c1c2ccc(=O)c(O)c-2oc2c(O)c(O)ccc12,-[10.9 µM],-[9.22 µM],-[9.22 µM],-[11.4 µM]
c1ccc2c(c1)CCN(c1nc3cc4c(cc3s1)OCO4)C2,-,12.6µM,?,?
CC(=O)c1cnc2c(-c3ccc(Cl)cc3)c(C)nn2c1C,.,-,-,.
O=C(Nc1cccc(F)c1)C1CCN(S(=O)(=O)c2cccc3nsnc23)CC1,-[10.9 µM],-,-,?
CCCN(C(=O)c1cn(C)c(=O)c2cc(OC)c(OC)cc12)c1ccc(CC)cc1,-[10.9 µM],-,-,-
CCN(CC)c1ccc2cc(NC(=O)CCC(=O)O)c(=O)oc2c1,-,?,13µM,?
CCC(=O)C1=C(c2ccc(F)cc2)N(C(=O)CC)n2cnnc2S1,-[10.9 µM],-,-,?
COC(=O)c1ccc(NC(=O)c2cccc(OC)c2)cc1,-,12.6µM,?,?
O=C(Nc1ccc2c(c1)OCCO2)c1ccc2nccnc2c1,-,?,4µM,?
COc1ccc(C(=O)[C@H]2[C@H]3[C@@H](C(=O)[C@@H]4OC[C@H]3O4)[C@H]3C=Cc4ccccc4N32)c(OC)c1,.,.,.,-[11.4 µM]
COc1ccccc1C(=O)Nc1cccc(-c2cn3ccsc3n2)c1,-,-,-,?
CCc1ccc(-n2nnc(-c3nsc(NC(=O)c4ccccc4Cl)n3)c2C)cc1,-[10.9 µM],-,-,?
CN(Cc1ccccc1)C(=O)Nc1ccc2c(c1)N(C)C(=O)c1ccccc1S2,-[10.9 µM],?,13µM,-
Cc1cccc(NC(=O)c2ccc3c(O)c(S(=O)(=O)c4ccccc4)c(=O)[nH]c3c2)c1C,-[10.9 µM],-,-,-
COc1ccc(Cl)cc1NC(=O)CCCS(=O)(=O)c1nc(-c2ccc(OC)c(OC)c2)cc(C(F)(F)F)n1,-[10.9 µM],?,3.16µM,?
CNC(=O)CCc1nc(-c2ccc(C(C)(C)C)cc2)no1,-,12.6µM,?,-
COc1c(O)cc2c(c1O)C1OC(CO)C(O)[C@H](O)[C@H]1OC2=O (stereo partly drawn),7.9µM,-,-,.
COc1ccc(C(=O)NCC(c2cccnc2)N2CCN(c3ccc(F)cc3)CC2)cc1OC (stereo not drawn),-,-,-,-
Cc1cccc(OCC(O)Cn2c(=N)n(CCN3CCCCC3)c3ccccc32)c1 (stereo not drawn),-,-,13µM,?
O=C(Cn1c(=O)n(CCc2ccccc2)c(=O)c2c3c(sc21)CCCC3)Nc1ccc(F)c(F)c1,-[10.9 µM],-,-,-
SMILES,Peg3 imprint,p53ts 32C kill,p53ts 39C tox,IkB sig inh
CCCCNC(=O)c1cnn2c(C)c(Cc3c(C)cc(C)cc3C)c(C)nc12,-[10.9 µM],?,15.8µM,?
COc1ccc(C(=O)/C=C/c2cn(CC(O)CN(CC(C)C)CC(C)C)c3ccccc23)cc1 (stereo not drawn),-[10.9 µM],-,-,-
Cc1ccc(N2CCN(C(=O)CCS(=O)(=O)c3cc4c(cc3Cl)NC(=O)CO4)CC2)c(C)c1,.,-,.,.
Cc1ccc(S(=O)(=O)Oc2ccc(N=Nc3ccc(-c4ccc(N=Nc5c(O)ccc6cc(S(=O)(=O)O)cc(S(=O)(=O)O)c56)c(C)c4)cc3C)cc2)cc1,-,-[1.84 µM],-,-
COC(=O)c1ccc(CSc2nnc(N)s2)cc1,-,-,-,-
COc1ccc(-c2cnc(SCC(=O)Nc3ccc4c(c3)OCO4)n2Cc2ccco2)cc1,-,-,-,?
Cc1nc2nc(-c3ccccc3)cc(=O)n2[nH]1,-,15.8µM,12.6µM,-
Cc1cccn2c(=O)cc(COc3cccc(NC(=O)c4ccccc4F)c3)nc12,-[10.9 µM],-,7.9µM,?
CC(C)c1ccc(C2=CC(c3cccc(Cl)c3)n3c(nc4ccccc43)N2)cc1 (stereo not drawn),-[10.9 µM],?,?,?
O=c1c2cc3c(cc2nc2sc(Nc4ccccc4)nn12)OCO3,-[10.9 µM],12.6µM,15.8µM,-
Cc1ccccc1CS(=O)(=O)c1ncc(Cl)c(C(=O)Nc2nnc(C(C)C)s2)n1,-[10.9 µM],16µM,7.9µM,?
c1c2c(cc3sc(N4CCCCC4)nc13)OCO2,-,6.31µM,10µM,?
CCOc1ccc(-c2cc3nc(C4CCN(C(=O)OC(C)(C)C)CC4)c(C(=O)Nc4cccc(Cl)c4C)cn3n2)cc1,-[10.9 µM],-,-,-
CCOc1ccc(C2=C(C(=O)CC)Sc3nncn3N2C(=O)CC)cc1,-[10.9 µM],11.2µM,?,?
NCCCCCCCCCCNS(=O)(=O)c1cccc2c(Cl)cccc12,-,25.1µM,15.8µM,?
O=C1c2c(O)ccc([N+](=O)[O-])c2C(=O)c2c([N+](=O)[O-])ccc(O)c21,-,-[1.84 µM],16µM,?
CCOC(=O)c1[nH]c(C)c(CCC(=O)N2CCN(c3cccc(C)c3C)CC2)c1C,-[10.9 µM],-,-,?
COc1cc(C(=O)Oc2c(CN3CCOCC3)cc(Cl)c3cccnc23)cc(OC)c1OC,-,?,12.6µM,?
COc1ccc(Cc2nnc(N/N=C/c3ccc(O)cc3)[nH]c2=O)cc1OC,.,.,2.82µM,.
Cc1cc(C)cc(OC(=O)c2cc(-c3ccc4c(c3)OCCO4)on2)c1,-[10.9 µM],?,13µM,-
COC(=O)c1ccc(NC(=O)CN2CCCN(Cc3ccc(Cl)cc3)S2(=O)=O)cc1,-[10.9 µM],-,-,-
COc1ccc(-c2cc(C(F)(F)F)nc(S(C)(=O)=O)n2)cc1,-[10.9 µM],?,20µM,-
O=c1c2c(nc3c(-c4ccc(Cl)cc4)c[nH]n13)CCCC2,-,-,20µM,?
Clc1nc(NCCc2ccccc2)c2ncn(-c3ccccc3)c2n1,.,.,.,-[11.4 µM]
Cc1ccc(C2CCN(C(=O)Nc3ccccc3)C2)cc1 (stereo not drawn),-,?,?,?
SMILES,Peg3 imprint,p53ts 32C kill,p53ts 39C tox,IkB sig inh
COc1ccc(-c2cn3c(n2)sc2cc(C(=O)NCC(C)c4ccccc4)ccc23)cc1 (stereo not drawn),-[10.9 µM],-,-,?
NCCCCCCNS(=O)(=O)c1ccc2c(Cl)cccc2c1,-,-,32µM,?
Cc1cccn2cc(-c3ccc(F)cc3)nc12,-,?,?,-
O=C(O)c1cc(-c2ccc(C(F)(F)F)cc2)nc2n[nH]c(-c3ccccc3)c12,-[10.9 µM],?,10µM,-
Cc1ccc(NC(=O)c2nc(S(=O)(=O)Cc3ccc(F)cc3)ncc2Cl)cc1C,-[10.9 µM],15.8µM,2.51µM,?
COc1ccccc1-c1cc(C(F)(F)F)nc(S(=O)(=O)CCCC(=O)Nc2cc(Br)ccc2O)n1,-[10.9 µM],20µM,?,?
CCOc1ccccc1NC(=O)Nc1ccc2nc(N3CCN(C)CC3)cc(C)c2c1,-[10.9 µM],?,10µM,-
O=C(O)c1cccc(COc2ccc(CO)cc2Cl)c1,-,5µM,4µM,?
CCCCC(=O)Nc1cccc(-c2cn3ccsc3n2)c1,-,?,-,-

# Bioassay records deposited in PubChem BioAssay by National Center for Advancing Translational Sciences (NCATS).
